Assay results: PubChem BioAssay AID1159580 (chemical genetic matrix, 2015)
In all, about 5,500 compounds went through this assay and about 2,000 (36%) were called active. Not shown: some 18% with an inconclusive outcome. No stated cut-off is given here; in the data, active means normalized growth mostly below about 0.91 (no sharp cut-off); inconclusive means no clear call, values can overlap the other calls; inactive means mostly above about 0.92. This is one part of the list.

Assay: chemical genetic growth profiling, strain panel (AID 1159580);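 further: tested at 20 µM; growth read once vehicle control cultures reached saturation at 30 °C; 1 = growth at the plate median or of vehicle wells; lower values mean less growth of the strain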
Settings: S. cerevisiae deletion strains, growth OD

Measured: normalized growth

COC(=O)[C@@H]1OC(=O)C2OC23[C@@]1(C)CCC1[C@@]2(C)CCC(=O)C(C)(C)C2C[C@@H](OC(C)=O)[C@]13C (stereo not given in full)
inactive: locus YAL021C, strain ccr4, active compounds read low 1.01 | locus YAL026C, strain drs2, active compounds read low 1.01 | locus YAL030W, strain snc1, active compounds read low 1.01 | locus YBL061C, strain skt5, active compounds read low 1.01 | locus YBR009C, strain hhf1, active compounds read low 1.01 | locus YBR021W, strain FUR4, active compounds read low 1.03 | locus YBR023C, strain chs3, active compounds read low 1.01 | locus YBR171W, strain sec66, active compounds read low 1.02 | locus YBR229C, strain ROT2, active compounds read low 1.01 | locus YBR231C, strain swc5, active compounds read low 1.01 | locus YBR279W, strain paf1, active compounds read low 1.02 | locus YCL011C, strain gbp2, active compounds read low 1.01 | locus YCL016C, strain dcc1, active compounds read low 1.02 | locus YCL029C, strain bik1, active compounds read low 1.04 | locus YCL061C, strain MRC1, active compounds read low 1.01 | locus YCL069W, strain vba3, active compounds read low 1.01 | locus YCR088W, strain abp1, active compounds read low 1.02 | locus YDL005C, strain med2, active compounds read low 1.02 | locus YDL035C, strain GPR1, active compounds read low 1.05 | locus YDL040C, strain nat1, active compounds read low 1.02 | locus YDL074C, strain BRE1, active compounds read low 1.14 | locus YDL101C, strain DUN1, active compounds read low 1.04 | locus YDL185W, strain tfp1, active compounds read low 1.01 | locus YDL192W, strain arf1, active compounds read low 1.02 | locus YDR001C, strain nth1, active compounds read low 1.01 | locus YDR069C, strain doa4, active compounds read low 1.02 | locus YDR101C, strain arx1, active compounds read low 1.01 | locus YDR137W, strain rgp1, active compounds read low 1.01 | locus YDR159W, strain sac3, active compounds read low 1.01 | locus YDR162C, strain NBP2, active compounds read low 1.04 | locus YDR195W, strain ref2 0.999 | locus YDR297W, strain sur2, active compounds read low 1.01 | locus YDR318W, strain mcm21, active compounds read low 1.02 | locus YDR334W, strain swr1, active compounds read low 1.02 | locus YDR335W, strain msn5, active compounds read low 1.02 | locus YDR388W, active compounds read low 1.01 | locus YDR392W, strain spt3, active compounds read low 1.01 | locus YDR502C, strain sam2, active compounds read low 1.01 | locus YEL003W, strain gim4, active compounds read low 1.02 | locus YEL037C, strain rad23, active compounds read low 1.02 | locus YEL061C, strain CIN8 (second series), active compounds read low 1.03 | locus YER015W, strain faa2, active compounds read low 1.02 | locus YER016W, strain bim1, active compounds read low 1.02 | locus YER110C, active compounds read low 0.992 | locus YER111C, strain swi4, active compounds read low 1.01 | locus YER155C, strain BEM2 (second series), active compounds read low 1.03 | locus YER155C, strain BEM2, active compounds read low 1 | locus YER167W, strain BCK2, active compounds read low 1.01 | locus YFR010W, strain ubp6, active compounds read low 1.01 | locus YGL078C, strain dbp3, active compounds read low 1 | locus YGL086W, strain mad1, active compounds read low 1.02 | locus YGL167C, strain pmr1, active compounds read low 1.02 | locus YGL173C, strain kem1, active compounds read low 1.01 | locus YGL227W, strain vid30, active compounds read low 1.02 | locus YGL240W, strain doc1, active compounds read low 1.02 | locus YGL248W, strain PDE1, active compounds read low 1.05 | locus YGL253W, strain hxk2, active compounds read low 1.01 | locus YGR078C, strain PAC10, active compounds read low 1.05 | locus YGR135W, strain pre9, active compounds read low 1.05 | locus YGR252W, strain gcn5, active compounds read low 1.08 | locus YHR013C, strain ard1, active compounds read low 1.02 | locus YHR027C, strain rpn1, active compounds read low 1.02 | locus YHR079C, strain IRE1 (second series), active compounds read low 0.995 | locus YHR094C, strain hxt1, active compounds read low 0.992 | locus YHR129C, strain ARP1, active compounds read low 1.03 | locus YHR142W, strain chs7, active compounds read low 1.03 | locus YHR200W, strain rpn10, active compounds read low 1.02 | locus YIL066C, strain RNR3, active compounds read low 1.02 | locus YIL073C, strain SPO22, active compounds read low 1.1 | locus YIL125W, strain kgd1, active compounds read low 1.01 | locus YIR030C, strain dcg1, active compounds read low 0.991 | locus YJL092W, strain hpr5, active compounds read low 1.01 | locus YJL095W, strain BCK1 (second series), active compounds read low 1.01 | locus YJL095W, strain BCK1, active compounds read low 1.1 | locus YJL115W, strain asf1, active compounds read low 1 | locus YJL129C, strain trk1, active compounds read low 1.03 | locus YJL134W, strain LCB3, active compounds read low 1.01 | locus YJL154C, strain vps35, active compounds read low 1.03 | locus YJL164C, strain tpk1, active compounds read low 1.03 | locus YJL166W, strain qcr8, active compounds read low 1.01 | locus YJL168C, strain set2, active compounds read low 1.01 | locus YJL187C, strain SWE1 (second series), active compounds read low 1.03 | locus YJL187C, strain SWE1, active compounds read low 1.02 | locus YJR043C, strain POL32, active compounds read low 1.09 | locus YKL009W, strain mrt4, active compounds read low 1 | locus YKL068W, active compounds read low 1.01 | locus YKL085W, strain MDH1 (second series), active compounds read low 0.994 | locus YKL085W, strain MDH1, active compounds read low 0.994 | locus YKL160W, strain elf1, active compounds read low 1.02 | locus YKL190W, strain CNB1, active compounds read low 1.02 | locus YKR001C, strain vps1, active compounds read low 1.06 | locus YKR026C, strain gcn3, active compounds read low 1.02 | locus YKR091W, strain srl3, active compounds read low 1.02 | locus YLL001W, strain dnm1, active compounds read low 1.01 | locus YLL026W, active compounds read low 1.02 | locus YLL041C, strain sdh2, active compounds read low 1.01 | locus YLR027C, strain aat2, active compounds read low 1.03 | locus YLR039C, strain RIC1, active compounds read low 1.13 | locus YLR058C, strain SHM2, active compounds read low 1.04 | locus YLR102C, strain apc9, active compounds read low 0.99 | locus YLR221C, strain rsa3, active compounds read low 1.01 | locus YLR258W, strain gsy2, active compounds read low 1.01 | locus YLR262C, strain YPT6 (second series), active compounds read low 1.03 | locus YLR268W, strain sec22, active compounds read low 1.04 | locus YLR320W, strain mms22, active compounds read low 1.02 | locus YLR330W, strain CHS5, active compounds read low 1.01 | locus YLR342W, strain FKS1 (second series), active compounds read low 1.03 | locus YLR342W, strain FKS1, active compounds read low 1.02 | locus YLR357W, strain rsc2, active compounds read low 1 | locus YLR370C, strain arc18, active compounds read low 1.01 | locus YLR371W, strain rom2, active compounds read low 1.02 | locus YLR384C, strain iki3, active compounds read low 1.04 | locus YLR418C, strain cdc73, active compounds read low 1.06 | locus YML016C, strain PPZ1, active compounds read low 1.01 | locus YML032C, strain rad52, active compounds read low 0.992 | locus YML120C, strain ndi1, active compounds read low 1.02 | locus YML124C, strain tub3, active compounds read low 0.99 | locus YMR058W, strain fet3, active compounds read low 1.01 | locus YMR078C, strain ctf18, active compounds read low 0.998 | locus YMR125W, strain sto1, active compounds read low 1.02 | locus YMR129W, active compounds read low 1.01 | locus YMR205C, strain PFK2, active compounds read low 1.02 | locus YMR223W, strain ubp8, active compounds read low 1.01 | locus YMR231W, strain pep5, active compounds read low 1 | locus YMR307W, strain GAS1, active compounds read low 1.2 | locus YNL067W, strain RPL9B, active compounds read low 1.03 | locus YNL071W, strain lat1, active compounds read low 1.02 | locus YNL153C, strain GIM3, active compounds read low 1.06 | locus YNL209W, strain ssb2, active compounds read low 1.02 | locus YNL233W, strain BNI4, active compounds read low 1.08 | locus YNL248C, strain rpa49, active compounds read low 1.01 | locus YNL250W, strain rad50, active compounds read low 1.01 | locus YNL271C, strain bni1, active compounds read low 0.997 | locus YNL298W, strain CLA4, active compounds read low 1.01 | locus YNL307C, strain MCK1, active compounds read low 0.995 | locus YNL322C, strain KRE1 (second series), active compounds read low 1.02 | locus YNR049C, strain mso1, active compounds read low 1.01 | locus YNR052C, strain pop2, active compounds read low 0.989 | locus YOL012C, strain htz1 1.07 | locus YOL147C, strain pex11, active compounds read low 1 | locus YOR001W, strain rrp6, active compounds read low 1.02 | locus YOR061W, strain CKA2, active compounds read low 1.02 | locus YOR069W, strain VPS5, active compounds read low 1.01 | locus YOR070C, strain gyp1, active compounds read low 1 | locus YOR080W, strain dia2, active compounds read low 1.01 | locus YOR083W, strain WHI5, active compounds read low 1.02 | locus YOR106W, strain vam3, active compounds read low 1.01 | locus YOR136W, strain idh2, active compounds read low 0.993 | locus YOR144C, strain elg1, active compounds read low 0.993 | locus YOR184W, strain ser1, active compounds read low 1.03 | locus YOR265W, strain rbl2, active compounds read low 1.01 | locus YOR270C, strain vph1, active compounds read low 1.05 | locus YOR290C, strain snf2, active compounds read low 1.02 | locus YOR316C, strain cot1, active compounds read low 1 | locus YPL051W, strain arl3, active compounds read low 0.993 | locus YPL055C, strain LGE1, active compounds read low 1.11 | locus YPL078C, strain atp4, active compounds read low 1.01 | locus YPL106C, strain sse1, active compounds read low 1.01 | locus YPL240C, strain hsp82, active compounds read low 1.01 | locus YPL241C, strain CIN2, active compounds read low 1.01 | locus YPR119W, strain clb2, active compounds read low 0.993 | locus YPR141C, strain kar3, active compounds read low 0.994 | locus YPR163C, strain tif3, active compounds read low 1.01 | locus YPR167C, strain met16, active compounds read low 1.01 | strain wtn01, active compounds read low 1.02
